# miR-122 inh – raises miR-122 sensor activity in Huh7 cells. AID 623901. Huh7 psiCHECK-miR122 Renilla luciferase sensor, 48 h. activation, % at 12.5 µM. 340,000 tested, 0.14% active;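 active = mean activation of 30% or more, with every replicate also reaching 30%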;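 also: 0% = median of neutral control wells and 100% = median of positive control wells; higher luciferase signal means stronger suppression of miR-122 activity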
# * marks the source's active call; other numbers are inactive results. This is one part of a sample in which hits are shown more often than they occur.
SMILES,miR-122 inh
C[C@H](CO)N1C[C@H](C)[C@@H](CN(C)Cc2ccccn2)Oc2cc(-c3cccnc3)ccc2S1(=O)=O,-7
COC(=O)c1ccc(NS(=O)(=O)c2cc(C)ccc2OC)cc1,-150
C[C@@H]1CN([C@@H](C)CO)C(=O)c2cc(/C=C/c3ccccc3)cnc2O[C@H]1CN(C)C(=O)c1cccc(F)c1,5
CCC(=O)Nc1ccc2c(c1)OC[C@H](C)N(C(=O)c1ccncc1)C[C@@H](C)[C@H](OC)CN(C)C2=O,-7
CC(C)NC(=O)Nc1ccc2c(c1)C(=O)N(C)[C@@H]1CC[C@@H](CC(=O)NCC(F)(F)F)O[C@@H]1CO2,37*
CCC(=O)N(C)C[C@H]1Oc2ncc(C#C[C@@H](C)O)cc2C(=O)N([C@@H](C)CO)C[C@@H]1C,-3
C[C@H]1CN([C@@H](C)CO)C(=O)c2cc(-c3ccccc3)cnc2O[C@H]1CN(C)C(=O)Nc1ccc2c(c1)OCO2,-3
C[C@@H]1CN([C@@H](C)CO)S(=O)(=O)c2ccc(-c3ccncc3)cc2O[C@@H]1CN(C)C(=O)C1CC1,2
C[C@@H]1CN([C@H](C)CO)C(=O)c2cc(-c3cccc(F)c3)cnc2O[C@@H]1CN(C)C(=O)c1cccc(F)c1,-1
O=c1c2c3c(sc2nc2n1CCC2)CCCC3,32*
CO[C@@H]1CN(C)C(=O)c2ccc(NC(=O)NC(C)C)cc2OC[C@@H](C)NC[C@@H]1C,-1
C[C@@H]1CN([C@H](C)CO)C(=O)c2cc(C#Cc3ccc(F)cc3)cnc2O[C@@H]1CN(C)C(=O)c1ccccc1F,9
COc1cccc(-c2cnc3c(c2)C(=O)N([C@@H](C)CO)C[C@@H](C)[C@H](CN(C)Cc2ccccc2)O3)c1,-7
Cc1ccccc1-c1cnc2c(c1)C(=O)N([C@H](C)CO)C[C@H](C)[C@H](CN(C)C(=O)c1ccccc1)O2,0
C[C@@H]1CN([C@H](C)CO)C(=O)c2cc(C#CCc3ccccc3)cnc2O[C@H]1CN(C)Cc1cccc(C(=O)O)c1,2
C[C@@H]1CN([C@H](C)CO)C(=O)c2cc(/C=C/c3ccccc3)cnc2O[C@H]1CN(C)C(=O)c1cccnc1,9
CC(C)Cc1nc2sc3c(=O)[nH]cnc3c2c2c1CCC2,-126
C[C@@H]1CN([C@H](C)CO)S(=O)(=O)c2ccc(C#C[C@@H](C)O)cc2O[C@@H]1CN(C)C(=O)Cc1ccccn1,-4
CCC(=O)N(C)C[C@H]1Oc2cc(C#C[C@@H](C)O)ccc2S(=O)(=O)N([C@@H](C)CO)C[C@@H]1C,7
C[C@H](CO)N1C[C@H](C)[C@@H](CN(C)Cc2cccc(F)c2)Oc2ncc(C3=CCCCC3)cc2C1=O,-9
CC(=O)N(C)C[C@@H]1[C@@H](c2ccc(-c3cccc(C#N)c3)cc2)[C@H](CO)N1C(C)=O,92*
CO[C@H]1CN(C)C(=O)c2cc(NC(=O)Cc3ccccc3)ccc2OC[C@H](C)N(C)C[C@H]1C,-3
CCc1ccc(-c2cc(C(=O)NCc3ccccn3)c3ccccc3n2)cc1,-148
CCCNC(=O)N(C)C[C@H]1Oc2ncc(C#C[C@@H](C)O)cc2C(=O)N([C@H](C)CO)C[C@@H]1C,-1
Oc1ccc2ccccc2c1/C=N/Nc1nnc(-c2ncc[nH]2)c2ccccc12,61*
SMILES,miR-122 inh
COc1ccccc1NS(=O)(=O)c1cc(NC(=S)NCC2CCCO2)ccc1C (configuration not stated),-99
COCC(=O)Nc1ccc2c(c1)C(=O)N(C)[C@@H]1CC[C@H](CC(=O)N3CCc4ccccc4C3)O[C@H]1CO2,37*
O=C(N/N=C/c1sc2ccccc2c1O)c1ccccc1,41*
Cc1ccc(S(=O)(=O)N(C)C[C@H]2Oc3ccc(NC(=O)Nc4ccc(C(F)(F)F)cc4)cc3C(=O)N([C@H](C)CO)C[C@H]2C)cc1,-93
CO[C@@H]1CN(C)C(=O)c2cc(NC(C)=O)ccc2OC[C@@H](C)N(C(=O)c2ccccc2)C[C@H]1C,3
CC(C)Oc1ccc(CNCCC2(C(C)C)CCOC(C)(C)C2)cc1 (configuration not stated),71*
CCCN(C)C[C@@H]1Oc2ncc(-c3cccc(C(F)(F)F)c3)cc2C(=O)N([C@H](C)CO)C[C@@H]1C,10
C[C@@H]1CN([C@@H](C)CO)S(=O)(=O)c2ccc(C#Cc3cccnc3)cc2O[C@H]1CN(C)CC1CCOCC1,-9
CCC(=O)N1[C@H](CN(CC)C(=O)c2cccc(F)c2)[C@H](c2ccccc2)[C@@H]1CO,-125
C[C@H](CO)N1C[C@H](C)[C@@H](CN(C)C(=O)C2CCCCC2)Oc2ncc(-c3ccccc3F)cc2C1=O,1
C[C@@H]1CN([C@@H](C)CO)C(=O)c2cc(C#Cc3ccccn3)cnc2O[C@H]1CN(C)Cc1cncnc1,6
C[C@@H]1CN([C@@H](C)CO)C(=O)c2cc(-c3cncnc3)cnc2O[C@@H]1CN(C)Cc1ccc(F)cc1,1
